Test results as given in PubChem BioAssay (NCATS).
Where “and” joins values, the source holds several entries; their conditions need not be identical. Equal values may be shown once. Unmarked numbers belong to inactive results. Records with an inconclusive call do not appear. A call without a number means that no potency is given here. Where a structure was tested more than once in an assay, its records may differ in their call. Calls of active or inactive are those of the source. Unless noted, the call rests on the fitted dose curve; in most records, active means well fitted curve in the direction sought with a large enough effect; inconclusive means small, poorly fitted or top-dose-only effect, or another doubt; inactive means no such curve, though single readings can be large; an effect the other way counts as inactive or inconclusive.

Assays:
C33A = assay: Primary qHTS to identify gynecologic anti-cancer compounds using libraries of approved drugs and bioactive compounds (AID 1345084); conditions: Gynecologic cancer cell panel viability, ATPlite luminescence, 48 h; series mostly up to 57.5 µM; further: nearly all actives have a fitted effect of over 55% in size
In short: (§1)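 In this quantitative HTS, cell killing is estimated from loss of ATP-dependent luciferase light. Cells see five compound concentrations over a 48 h exposure.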

CASKI = assay: as above; conditions: Gynecologic cancer cell panel viability, ATPlite luminescence, 48 h; series mostly up to 57.5 µM
In short: as §1

Es-2 = assay: as above; conditions: Gynecologic cancer cell panel viability, ATPlite luminescence, 48 h; series mostly up to 57.5 µM
In short: as §1

HeLa = assay: as above; conditions: Gynecologic cancer cell panel viability, ATPlite luminescence, 48 h; series mostly up to 57.5 µM
In short: as §1

Hek293T = assay: as above; conditions: Gynecologic cancer cell panel viability, ATPlite luminescence, 48 h, control line for the selectivity index; series mostly up to 57.5 µM
In short: as §1

JEG-3 = assay: as above; conditions: Gynecologic cancer cell panel viability, ATPlite luminescence, 48 h; series mostly up to 57.5 µM
In short: as §1

OV90 = assay: as above; conditions: Gynecologic cancer cell panel viability, ATPlite luminescence, 48 h; series mostly up to 57.5 µM
In short: as §1

PA-1 = assay: as above; conditions: Gynecologic cancer cell panel viability, ATPlite luminescence, 48 h; series mostly up to 57.5 µM
In short: as §1

SKOV3 = assay: as above; conditions: Gynecologic cancer cell panel viability, ATPlite luminescence, 48 h; series mostly up to 57.5 µM
In short: as §1

Tov-21-G = assay: as above; conditions: Gynecologic cancer cell panel viability, ATPlite luminescence, 48 h; series mostly up to 57.5 µM
In short: as §1

Tov112D = assay: as above; conditions: Gynecologic cancer cell panel viability, ATPlite luminescence, 48 h; series mostly up to 57.5 µM
In short: as §1

[1] = Drug repurposing screens with cells derived from glioblastoma tumor samples (AID 1345199); conditions: GBM patient neurospheres viability, ATP luminescence, 48 h; further: nearly all actives have a fitted effect of over 40% in size; further: potency means the concentration at half of the fitted maximal effect
In short: (§2)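 Four patient lines of CD133+ GBM neurospheres were screened at several concentrations; hits were retested in those lines plus three slower-growing GBM lines, using 48-hour treatment and ATP-based viability.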

astro = assay: as above; conditions: viability, ATP luminescence, 48 h; series mostly up to 45.9 µM
In short: as §2

[2] = target: Nuclear receptor subfamily 1 group I member 2 (Rattus norvegicus) (UniProt Q9R1A7); assay: qHTS assay for small molecule activators of the rat pregnane X receptor (rPXR) signaling pathway (AID 651751; call rule not given here); conditions: rPXR reporter cells, luciferase (One-Glo), 24 h
Nuclear receptor subfamily 1 group I member 2 (Rattus norvegicus), sequence (Q9R1A7 whole entry, looked up): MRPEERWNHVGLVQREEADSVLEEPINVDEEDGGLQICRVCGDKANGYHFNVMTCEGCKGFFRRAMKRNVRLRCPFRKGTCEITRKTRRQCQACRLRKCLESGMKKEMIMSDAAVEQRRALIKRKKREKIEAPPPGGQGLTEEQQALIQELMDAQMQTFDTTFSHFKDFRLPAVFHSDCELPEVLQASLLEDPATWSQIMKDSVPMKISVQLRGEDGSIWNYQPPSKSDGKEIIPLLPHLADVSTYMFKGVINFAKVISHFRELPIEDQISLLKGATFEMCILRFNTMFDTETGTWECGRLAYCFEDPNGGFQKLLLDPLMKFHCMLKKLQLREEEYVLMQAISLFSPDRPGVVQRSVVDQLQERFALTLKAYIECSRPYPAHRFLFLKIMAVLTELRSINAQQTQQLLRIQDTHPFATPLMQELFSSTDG

[3] = at 45.9 µM (top of the series), tumour line B
[4] = at 45.9 µM (top of the series), tumour line D
[5] = at 46 µM (top of the series), tumour line A

SMILES | Potency (C33A) | outcome (CASKI) | Potency (Es-2) | Potency (HeLa) | outcome (Hek293T) | outcome (JEG-3) | Potency (OV90) | Potency (PA-1) | outcome (SKOV3) | Potency (Tov-21-G) | Potency (Tov112D) | activity, negative = cell killing ([1]; at 91.6 µM (top of the series), tumour line B) [%] | activity, negative = cell killing ([1]; at 91.6 µM (top of the series), tumour line D) [%] | Potency (astro) | activity, negative = cell killing [1, 3] | activity, negative = cell killing [1, 4] | Potency ([1]; tumour line A) | activity, negative = cell killing [1, 5] [%] | max response [2]
CCN[C@@H](C)Cc1cccc(C(F)(F)F)c1 | inactive | inactive | inactive | inactive | inactive | inactive | inactive | inactive | inactive | inactive | inactive | 2.77 | -1.09 | inactive | – | – | – | – | –
CCCCCCC(=O)CCCCCC/C=C/C[C@@H](O)[C@H](O)[C@@](N)(CO)C(=O)O | inactive | inactive | inactive | inactive | inactive | inactive | inactive | inactive | inactive | inactive | inactive | – | – | inactive | -13.1% and -22.4% | -26.9% and -22.9% | 35.5 µM (active) | – | –
O=C1OC(c2ccc(O)c(S(=O)(=O)O)c2)(c2ccc(O)c(S(=O)(=O)O)c2)c2c(Br)c(Br)c(Br)c(Br)c21 | inactive | inactive | inactive | inactive | inactive | inactive | inactive | inactive | inactive | inactive | inactive | – | – | inactive | -1.68% | 0.706% | – | -10.6 | –
CCc1cc2c(s1)-n1c(C)nnc1CN=C2c1ccccc1Cl | inactive | inactive | inactive | inactive | inactive | inactive | inactive | inactive | inactive | inactive | inactive | – | – | inactive | -22.1% | -8.05% | – | – | –
C=C(C)[C@H]1CN[C@H](C(=O)O)[C@H]1CC(=O)O | inactive | inactive | inactive | inactive | inactive | inactive | inactive | inactive | inactive | inactive | inactive | – | – | – | -14.8% | -15.4% | – | – | –
C[C@]1(O)CC[C@H]2[C@@H]3CCC4=CC(=O)CC[C@]4(C)[C@@]3(F)[C@@H](O)C[C@@]21C | – | – | – | – | – | – | – | – | – | – | – | – | – | – | -7.52% | -21.3% | 35.5 µM (active) | – | –
CCCC(C)(COC(N)=O)COC(N)=O | – | – | – | – | – | – | – | – | – | – | – | – | – | – | 0.449% | -14.8% | – | -19.1 | 3.06% and 3.91%
Cc1nnc2n1-c1ccc(Cl)cc1C(c1ccccc1)=NC2 | – | – | – | – | – | – | – | – | – | – | – | – | – | – | – | 7.45% | – | – | –
